Results: PubChem BioAssay AID1159580 (chemical genetic matrix, 2015)
Among all 5,500 compounds or so, about 2,000 (36%) were called active. Inconclusive results (about 18%) are left out. No stated cut-off is given here; in the data, active means normalized growth mostly below about 0.91 (no sharp cut-off); inconclusive means no clear call, values can overlap the other calls; inactive means mostly above about 0.92. Some of the results follow.

Experiment: chemical genetic growth profiling, strain panel (AID 1159580);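 further: tested at 20 µM; growth read once vehicle control cultures reached saturation at 30 °C; 1 = growth at the plate median or of vehicle wells; lower values mean less growth of the strain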
Settings: growth OD
[1] = S. cerevisiae deletion strains, locus YAL013W, strain DEP1, hits give low values
[2] = S. cerevisiae deletion strains, locus YBR229C, strain ROT2, hits give low values
[3] = S. cerevisiae deletion strains, locus YCL061C, strain MRC1, hits give low values
[4] = S. cerevisiae deletion strains, locus YDL101C, strain DUN1, hits give low values
[5] = S. cerevisiae deletion strains, locus YDL134C, strain PPH21, hits give low values
[6] = S. cerevisiae deletion strains, locus YDR150W, strain NUM1, hits give low values
[7] = S. cerevisiae deletion strains, locus YEL061C, strain CIN8, hits give low values
[8] = S. cerevisiae deletion strains, locus YGR078C, strain PAC10, hits give low values
[9] = S. cerevisiae deletion strains, locus YGR229C, strain SMI1, hits give low values
[10] = S. cerevisiae deletion strains, locus YHR030C, strain SLT2, hits give low values
[11] = S. cerevisiae deletion strains, locus YHR087W, strain rtc3, hits give low values
[12] = S. cerevisiae deletion strains, locus YJR043C, strain POL32, hits give low values
[13] = S. cerevisiae deletion strains, locus YJR075W, strain HOC1, hits give low values
[14] = S. cerevisiae deletion strains, locus YLR039C, strain RIC1, hits give low values
[15] = S. cerevisiae deletion strains, locus YLR058C, strain SHM2 (second series), hits give low values
[16] = S. cerevisiae deletion strains, locus YLR085C, strain ARP6, hits give low values
[17] = S. cerevisiae deletion strains, locus YLR262C, strain YPT6, hits give low values
[18] = S. cerevisiae deletion strains, locus YML094W, strain GIM5, hits give low values
[19] = S. cerevisiae deletion strains, locus YMR219W, strain ESC1, hits give low values
[20] = S. cerevisiae deletion strains, locus YMR263W, strain SAP30, hits give low values
[21] = S. cerevisiae deletion strains, locus YMR307W, strain GAS1, hits give low values
[22] = S. cerevisiae deletion strains, locus YNL153C, strain GIM3, hits give low values
[23] = S. cerevisiae deletion strains, locus YNL298W, strain CLA4 (second series), hits give low values
[24] = S. cerevisiae deletion strains, locus YNL322C, strain KRE1, hits give low values
[25] = S. cerevisiae deletion strains, locus YNR030W, strain Alg12, hits give low values
[26] = S. cerevisiae deletion strains, locus YOL006C, strain TOP1, hits give low values
[27] = S. cerevisiae deletion strains, locus YPL055C, strain LGE1, hits give low values
[28] = S. cerevisiae deletion strains, locus YPL241C, strain CIN2, hits give low values
[29] = S. cerevisiae deletion strains, locus YPR135W, strain CTF4, hits give low values
[30] = S. cerevisiae deletion strains, locus YKL190W, strain CNB1, hits give low values
[31] = S. cerevisiae deletion strains, locus YNL128W, strain TEP1, hits give low values

Measured: normalized growth

CN(C)C=Nc1nnc(Sc2ncccc2[N+](=O)[O-])s1
inactive: [1] 0.999 | [2] 1 | [3] 1.01 | [4] 1.01 | [5] 1.01 | [6] 0.987 | [7] 0.995 | [8] 1 | [9] 0.992 | [10] 1 | [11] 1.01 | [12] 0.985 | [13] 0.997 | [14] 1.03 | [15] 1 | [16] 1.06 | [17] 1.03 | [18] 1.01 | [19] 1.01 | [20] 0.995 | [21] 0.983 | [22] 0.977 | [23] 1.06 | [24] 1.02 | [25] 1.04 | [26] 1.01 | [27] 0.988 | [28] 1.02 | [29] 1.06

CC(C)(C)NS(=O)(=O)NC(C)(C)C
inactive: [1] 0.995 | [2] 1 | [3] 1.03 | [4] 0.977 | [6] 0.88 | [7] 1.01 | [8] 0.999 | [10] 0.952 | [11] 0.964 | S. cerevisiae deletion strains, locus YJL187C, strain SWE1, hits give low values 0.999 | [12] 0.998 | [13] 1.02 | [30] 1 | [14] 1.02 | [15] 1 | [16] 0.999 | [17] 1.02 | [18] 0.976 | [19] 0.995 | [20] 1.04 | [31] 0.997 | [22] 1.01 | [23] 0.973 | [24] 1 | [25] 1.01 | [26] 1.01 | [27] 0.921 | [29] 1.02
active: [28] 1.16 [resistant]

NCC(CC(=O)O)c1ccc(Cl)s1 (centres undefined)
inactive: [1] 0.991 | S. cerevisiae deletion strains, locus YBR021W, strain FUR4, hits give low values 0.96 | [2] 0.99 | S. cerevisiae deletion strains, locus YCL029C, strain bik1, hits give low values 0.985 | S. cerevisiae deletion strains, locus YDL035C, strain GPR1, hits give low values 0.994 | S. cerevisiae deletion strains, locus YDL074C, strain BRE1, hits give low values 1.02 | [4] 0.992 | [5] 0.982 | S. cerevisiae deletion strains, locus YDL185W, strain tfp1, hits give low values 0.978 | S. cerevisiae deletion strains, locus YDL192W, strain arf1, hits give low values 0.987 | S. cerevisiae deletion strains, locus YDR101C, strain arx1, hits give low values 0.998 | [6] 1 | S. cerevisiae deletion strains, locus YDR162C, strain NBP2, hits give low values 1.03 | S. cerevisiae deletion strains, locus YDR318W, strain mcm21, hits give low values 0.968 | S. cerevisiae deletion strains, locus YDR388W, hits give low values 0.99 | S. cerevisiae deletion strains, locus YDR502C, strain sam2, hits give low values 0.996 | [7] 0.994 | S. cerevisiae deletion strains, locus YER110C, hits give low values 0.979 | S. cerevisiae deletion strains, locus YER155C, strain BEM2, hits give low values 1 | S. cerevisiae deletion strains, locus YER167W, strain BCK2, hits give low values 0.973 | S. cerevisiae deletion strains, locus YGL078C, strain dbp3, hits give low values 0.995 | S. cerevisiae deletion strains, locus YGL086W, strain mad1, hits give low values 0.958 | S. cerevisiae deletion strains, locus YGL248W, strain PDE1, hits give low values 0.987 | [8] 0.994 | S. cerevisiae deletion strains, locus YGR135W, strain pre9, hits give low values 0.974 | [9] 0.958 | S. cerevisiae deletion strains, locus YGR252W, strain gcn5, hits give low values 0.926 | [10] 0.989 | S. cerevisiae deletion strains, locus YHR079C, strain IRE1 (second series), hits give low values 0.992 | S. cerevisiae deletion strains, locus YHR094C, strain hxt1, hits give low values 0.991 | S. cerevisiae deletion strains, locus YHR129C, strain ARP1, hits give low values 0.99 | S. cerevisiae deletion strains, locus YHR200W, strain rpn10, hits give low values 0.978 | S. cerevisiae deletion strains, locus YIL066C, strain RNR3, hits give low values 0.979 | S. cerevisiae deletion strains, locus YIL073C, strain SPO22, hits give low values 0.959 | S. cerevisiae deletion strains, locus YIL125W, strain kgd1, hits give low values 1.01 | S. cerevisiae deletion strains, locus YIR030C, strain dcg1, hits give low values 0.993 | S. cerevisiae deletion strains, locus YJL095W, strain BCK1, hits give low values 0.991 | S. cerevisiae deletion strains, locus YJL134W, strain LCB3, hits give low values 0.989 | S. cerevisiae deletion strains, locus YJL168C, strain set2, hits give low values 0.996 | S. cerevisiae deletion strains, locus YJL187C, strain SWE1 (second series), hits give low values 0.999 | [12] 0.964 | [13] 1.06 | S. cerevisiae deletion strains, locus YKL009W, strain mrt4, hits give low values 1 | S. cerevisiae deletion strains, locus YKL068W, hits give low values 0.989 | S. cerevisiae deletion strains, locus YKL085W, strain MDH1 (second series), hits give low values 1.02 | S. cerevisiae deletion strains, locus YKL085W, strain MDH1, hits give low values 1.02 | [30] 0.997 | S. cerevisiae deletion strains, locus YKR001C, strain vps1, hits give low values 0.947 | [14] 1.01 | S. cerevisiae deletion strains, locus YLR058C, strain SHM2, hits give low values 0.985 | S. cerevisiae deletion strains, locus YLR102C, strain apc9, hits give low values 0.998 | [17] 1.03 | S. cerevisiae deletion strains, locus YLR268W, strain sec22, hits give low values 0.988 | S. cerevisiae deletion strains, locus YLR330W, strain CHS5, hits give low values 0.993 | S. cerevisiae deletion strains, locus YLR342W, strain FKS1 (second series), hits give low values 0.978 | S. cerevisiae deletion strains, locus YLR371W, strain rom2, hits give low values 0.986 | S. cerevisiae deletion strains, locus YLR418C, strain cdc73, hits give low values 0.914 | S. cerevisiae deletion strains, locus YML016C, strain PPZ1, hits give low values 0.984 | S. cerevisiae deletion strains, locus YML032C, strain rad52, hits give low values 0.963 | S. cerevisiae deletion strains, locus YML124C, strain tub3, hits give low values 0.979 | S. cerevisiae deletion strains, locus YMR078C, strain ctf18, hits give low values 0.989 | S. cerevisiae deletion strains, locus YMR223W, strain ubp8, hits give low values 0.958 | [20] 1.01 | [21] 0.959 | S. cerevisiae deletion strains, locus YNL067W, strain RPL9B, hits give low values 1.02 | [31] 1.02 | [22] 1.02 | S. cerevisiae deletion strains, locus YNL233W, strain BNI4, hits give low values 0.989 | S. cerevisiae deletion strains, locus YNL250W, strain rad50, hits give low values 0.995 | S. cerevisiae deletion strains, locus YNL271C, strain bni1, hits give low values 0.988 | S. cerevisiae deletion strains, locus YNL298W, strain CLA4, hits give low values 0.988 | S. cerevisiae deletion strains, locus YNL307C, strain MCK1, hits give low values 0.954 | [24] 0.999 | S. cerevisiae deletion strains, locus YNR052C, strain pop2, hits give low values 0.981 | [26] 0.973 | S. cerevisiae deletion strains, locus YOL012C, strain htz1 1.87 | S. cerevisiae deletion strains, locus YOL147C, strain pex11, hits give low values 0.998 | S. cerevisiae deletion strains, locus YOR061W, strain CKA2, hits give low values 0.997 | S. cerevisiae deletion strains, locus YOR069W, strain VPS5, hits give low values 0.983 | S. cerevisiae deletion strains, locus YOR136W, strain idh2, hits give low values 0.981 | S. cerevisiae deletion strains, locus YOR144C, strain elg1, hits give low values 0.987 | S. cerevisiae deletion strains, locus YOR184W, strain ser1, hits give low values 0.94 | S. cerevisiae deletion strains, locus YOR316C, strain cot1, hits give low values 0.992 | [27] 1.05 | [28] 0.993 | S. cerevisiae deletion strains, locus YPR119W, strain clb2, hits give low values 0.994 | S. cerevisiae deletion strains, locus YPR141C, strain kar3, hits give low values 0.982 | S. cerevisiae deletion strains, locus YPR163C, strain tif3, hits give low values 0.991 | S. cerevisiae deletion strains, locus YPR167C, strain met16, hits give low values 0.99 | S. cerevisiae deletion strains, strain wtn01, hits give low values 0.988 | S. cerevisiae strains, strain wild type, hits give low values 0.979
